In all, about 5,500 compounds went through this assay and about 2,000 (36%) were called active. Not shown: some 18% with an inconclusive outcome. The list shows a part of the results. Unmarked numbers belong to inactive results. No stated cut-off is given here; in the data, active means normalized growth mostly below about 0.91 (no sharp cut-off); inconclusive means no clear call, values can overlap the other calls; inactive means mostly above about 0.92.
Test: chemical genetic growth profiling, strain panel (AID 1159580);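 further: tested at 20 µM; growth read once vehicle control cultures reached saturation at 30 °C; 1 = growth at the plate median or of vehicle wells; lower values mean less growth of the strain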
Settings: growth OD

For `CC(=O)OC[C@@]1(O)C[C@@]23CCC4c5ccoc5CC[C@]4(C)C2CC[C@@H]1C3` (some centres not stated), the normalized growth (S. cerevisiae deletion strains, locus YJR075W, strain HOC1, active compounds read low) was 1.01, the normalized growth (S. cerevisiae deletion strains, locus YKL009W, strain mrt4, active compounds read low) was 0.868 (active) and the normalized growth (S. cerevisiae deletion strains, locus YKL068W, active compounds read low) was 0.969. It also gave a normalized growth (S. cerevisiae deletion strains, locus YKL085W, strain MDH1 (second series), active compounds read low) of 0.967, a normalized growth (S. cerevisiae deletion strains, locus YKL085W, strain MDH1, active compounds read low) of 0.967 and a normalized growth (S. cerevisiae deletion strains, locus YKL160W, strain elf1, active compounds read low) of 0.978. The normalized growth (S. cerevisiae deletion strains, locus YKL190W, strain CNB1, active compounds read low) was 0.986, the normalized growth (S. cerevisiae deletion strains, locus YKR001C, strain vps1, active compounds read low) was 0.942 and the normalized growth (S. cerevisiae deletion strains, locus YKR026C, strain gcn3, active compounds read low) was 1.01. The normalized growth (S. cerevisiae deletion strains, locus YKR091W, strain srl3, active compounds read low) was 1, the normalized growth (S. cerevisiae deletion strains, locus YLL001W, strain dnm1, active compounds read low) was 0.974 and the normalized growth (S. cerevisiae deletion strains, locus YLL026W, active compounds read low) was 1.02. The normalized growth (S. cerevisiae deletion strains, locus YLL041C, strain sdh2, active compounds read low) was 1.02, the normalized growth (S. cerevisiae deletion strains, locus YLR027C, strain aat2, active compounds read low) was 1.01 and the normalized growth (S. cerevisiae deletion strains, locus YLR039C, strain RIC1, active compounds read low) was 0.661 (active). For the same compound, the normalized growth (S. cerevisiae deletion strains, locus YLR058C, strain SHM2, active compounds read low) was 0.973, the normalized growth (S. cerevisiae deletion strains, locus YLR102C, strain apc9, active compounds read low) was 0.973 and the normalized growth (S. cerevisiae deletion strains, locus YLR113W, strain HOG1, active compounds read low) was 0.901. The normalized growth (S. cerevisiae deletion strains, locus YLR221C, strain rsa3, active compounds read low) was 0.968, the normalized growth (S. cerevisiae deletion strains, locus YLR258W, strain gsy2, active compounds read low) was 0.99 and the normalized growth (S. cerevisiae deletion strains, locus YLR262C, strain YPT6 (second series), active compounds read low) was 0.817 (active). It also gave a normalized growth (S. cerevisiae deletion strains, locus YLR262C, strain YPT6, active compounds read low) of 0.624, a normalized growth (S. cerevisiae deletion strains, locus YLR268W, strain sec22, active compounds read low) of 0.987 and a normalized growth (S. cerevisiae deletion strains, locus YLR320W, strain mms22, active compounds read low) of 0.945. For the same compound, the normalized growth (S. cerevisiae deletion strains, locus YLR330W, strain CHS5, active compounds read low) was 0.969, the normalized growth (S. cerevisiae deletion strains, locus YLR342W, strain FKS1 (second series), active compounds read low) was 0.775 (active) and the normalized growth (S. cerevisiae deletion strains, locus YLR342W, strain FKS1, active compounds read low) was 1.01. The normalized growth (S. cerevisiae deletion strains, locus YLR357W, strain rsc2, active compounds read low) was 0.963, the normalized growth (S. cerevisiae deletion strains, locus YLR370C, strain arc18, active compounds read low) was 1 and the normalized growth (S. cerevisiae deletion strains, locus YLR371W, strain rom2, active compounds read low) was 0.96. The normalized growth (S. cerevisiae deletion strains, locus YLR384C, strain iki3, active compounds read low) was 1.03, the normalized growth (S. cerevisiae deletion strains, locus YLR418C, strain cdc73, active compounds read low) was 0.983 and the normalized growth (S. cerevisiae deletion strains, locus YML016C, strain PPZ1, active compounds read low) was 0.978. The normalized growth (S. cerevisiae deletion strains, locus YML032C, strain rad52, active compounds read low) was 0.884 (active), the normalized growth (S. cerevisiae deletion strains, locus YML120C, strain ndi1, active compounds read low) was 1.01 and the normalized growth (S. cerevisiae deletion strains, locus YML124C, strain tub3, active compounds read low) was 0.98. The normalized growth (S. cerevisiae deletion strains, locus YMR058W, strain fet3, active compounds read low) was 0.952, the normalized growth (S. cerevisiae deletion strains, locus YMR078C, strain ctf18, active compounds read low) was 0.965 and the normalized growth (S. cerevisiae deletion strains, locus YMR125W, strain sto1, active compounds read low) was 0.988. It also gave a normalized growth (S. cerevisiae deletion strains, locus YMR129W, active compounds read low) of 1.02, a normalized growth (S. cerevisiae deletion strains, locus YMR205C, strain PFK2, active compounds read low) of 0.981 and a normalized growth (S. cerevisiae deletion strains, locus YMR223W, strain ubp8, active compounds read low) of 0.905. The normalized growth (S. cerevisiae deletion strains, locus YMR231W, strain pep5, active compounds read low) was 1.01, the normalized growth (S. cerevisiae deletion strains, locus YMR263W, strain SAP30, active compounds read low) was 0.985 and the normalized growth (S. cerevisiae deletion strains, locus YMR307W, strain GAS1, active compounds read low) was 0.779. It also gave a normalized growth (S. cerevisiae deletion strains, locus YNL067W, strain RPL9B, active compounds read low) of 0.963, a normalized growth (S. cerevisiae deletion strains, locus YNL071W, strain lat1, active compounds read low) of 0.964 and a normalized growth (S. cerevisiae deletion strains, locus YNL128W, strain TEP1, active compounds read low) of 0.997. It also gave a normalized growth (S. cerevisiae deletion strains, locus YNL153C, strain GIM3, active compounds read low) of 0.992, a normalized growth (S. cerevisiae deletion strains, locus YNL183C, strain NPR1, active compounds read low) of 0.877 and a normalized growth (S. cerevisiae deletion strains, locus YNL209W, strain ssb2, active compounds read low) of 1.02. The normalized growth (S. cerevisiae deletion strains, locus YNL233W, strain BNI4, active compounds read low) was 0.947, the normalized growth (S. cerevisiae deletion strains, locus YNL248C, strain rpa49, active compounds read low) was 0.96 and the normalized growth (S. cerevisiae deletion strains, locus YNL250W, strain rad50, active compounds read low) was 0.976. For the same compound, the normalized growth (S. cerevisiae deletion strains, locus YNL271C, strain bni1, active compounds read low) was 0.975, the normalized growth (S. cerevisiae deletion strains, locus YNL298W, strain CLA4, active compounds read low) was 0.891 (active) and the normalized growth (S. cerevisiae deletion strains, locus YNL307C, strain MCK1, active compounds read low) was 0.778 (active). It also gave a normalized growth (S. cerevisiae deletion strains, locus YNL322C, strain KRE1 (second series), active compounds read low) of 1.03, a normalized growth (S. cerevisiae deletion strains, locus YNL322C, strain KRE1, active compounds read low) of 0.997 and a normalized growth (S. cerevisiae deletion strains, locus YNR049C, strain mso1, active compounds read low) of 1.01. The normalized growth (S. cerevisiae deletion strains, locus YNR052C, strain pop2, active compounds read low) was 0.938, the normalized growth (S. cerevisiae deletion strains, locus YOL006C, strain TOP1, active compounds read low) was 1.11 and the normalized growth (S. cerevisiae deletion strains, locus YOL012C, strain htz1) was 1.41. For the same compound, the normalized growth (S. cerevisiae deletion strains, locus YOL147C, strain pex11, active compounds read low) was 0.971, the normalized growth (S. cerevisiae deletion strains, locus YOR001W, strain rrp6, active compounds read low) was 0.985 and the normalized growth (S. cerevisiae deletion strains, locus YOR061W, strain CKA2, active compounds read low) was 0.952. For the same compound, the normalized growth (S. cerevisiae deletion strains, locus YOR069W, strain VPS5, active compounds read low) was 0.981, the normalized growth (S. cerevisiae deletion strains, locus YOR070C, strain gyp1, active compounds read low) was 1.01 and the normalized growth (S. cerevisiae deletion strains, locus YOR080W, strain dia2, active compounds read low) was 1.02. The normalized growth (S. cerevisiae deletion strains, locus YOR083W, strain WHI5, active compounds read low) was 0.978, the normalized growth (S. cerevisiae deletion strains, locus YOR106W, strain vam3, active compounds read low) was 0.998 and the normalized growth (S. cerevisiae deletion strains, locus YOR136W, strain idh2, active compounds read low) was 0.95. The normalized growth (S. cerevisiae deletion strains, locus YOR144C, strain elg1, active compounds read low) was 0.97, the normalized growth (S. cerevisiae deletion strains, locus YOR184W, strain ser1, active compounds read low) was 0.69 (active) and the normalized growth (S. cerevisiae deletion strains, locus YOR231W, strain MKK1, active compounds read low) was 0.872. It also gave a normalized growth (S. cerevisiae deletion strains, locus YOR265W, strain rbl2, active compounds read low) of 1.01, a normalized growth (S. cerevisiae deletion strains, locus YOR270C, strain vph1, active compounds read low) of 1.21 and a normalized growth (S. cerevisiae deletion strains, locus YOR290C, strain snf2, active compounds read low) of 0.927. It also gave a normalized growth (S. cerevisiae deletion strains, locus YOR316C, strain cot1, active compounds read low) of 0.966, a normalized growth (S. cerevisiae deletion strains, locus YPL051W, strain arl3, active compounds read low) of 0.967 and a normalized growth (S. cerevisiae deletion strains, locus YPL055C, strain LGE1, active compounds read low) of 0.954. For the same compound, the normalized growth (S. cerevisiae deletion strains, locus YPL078C, strain atp4, active compounds read low) was 0.931, the normalized growth (S. cerevisiae deletion strains, locus YPL106C, strain sse1, active compounds read low) was 0.99 and the normalized growth (S. cerevisiae deletion strains, locus YPL240C, strain hsp82, active compounds read low) was 1.01. For the same compound, the normalized growth (S. cerevisiae deletion strains, locus YPL241C, strain CIN2, active compounds read low) was 0.978, the normalized growth (S. cerevisiae deletion strains, locus YPL256C, strain CLN2, active compounds read low) was 0.927 and the normalized growth (S. cerevisiae deletion strains, locus YPR119W, strain clb2, active compounds read low) was 0.967. For the same compound, the normalized growth (S. cerevisiae deletion strains, locus YPR141C, strain kar3, active compounds read low) was 0.989, the normalized growth (S. cerevisiae deletion strains, locus YPR163C, strain tif3, active compounds read low) was 0.962 and the normalized growth (S. cerevisiae deletion strains, locus YPR167C, strain met16, active compounds read low) was 0.978. The normalized growth (S. cerevisiae deletion strains, strain wtn01, active compounds read low) was 0.948 and the normalized growth (S. cerevisiae strains, strain wild type, active compounds read low) was 0.964.

Source: PubChem BioAssay AID1159580 (chemical genetic matrix, 2015)
